Measurements published in PubChem BioAssay AID1159580 (chemical genetic matrix, 2015).
Where “and” joins values, the source holds several entries; their conditions need not be identical. Equal entries are not always repeated. Hit rate of the full screen: of about 5,500 compounds, about 2,000 (36%) were called active. Roughly 18% stayed inconclusive and do not appear here. Cut-off read from the data, not from the text of the source: active = normalized growth mostly below about 0.91 (no sharp cut-off); inconclusive = no clear call, values can overlap the other calls; inactive = mostly above about 0.92. The list shows a part of the results.

Test: chemical genetic growth profiling, strain panel (AID 1159580);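 note: tested at 20 µM; growth read once vehicle control cultures reached saturation at 30 °C; 1 = growth at the plate median or of vehicle wells; lower values mean less growth of the strain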
Settings: S. cerevisiae deletion strains, growth OD

C[C@@H]1CC[C@@]2(NC1)O[C@H]1C[C@H]3C4CC=C5C[C@@H](O)CC[C@]5(C)C4CC[C@]3(C)C1[C@@H]2C (stereo partly drawn)
normalized growth (locus YAL021C, strain ccr4, stronger effect = lower value): 0.0884 (active) | normalized growth (locus YAL026C, strain drs2, stronger effect = lower value): 0.0686 (active) | normalized growth (locus YAL030W, strain snc1, stronger effect = lower value): 0.0727 (active) | normalized growth (locus YBL061C, strain skt5, stronger effect = lower value): 0.246 (active) | normalized growth (locus YBR009C, strain hhf1, stronger effect = lower value): 0.0752 (active) | normalized growth (locus YBR021W, strain FUR4, stronger effect = lower value): 0.566 (active) | normalized growth (locus YBR023C, strain chs3, stronger effect = lower value): 0.189 (active) | normalized growth (locus YBR171W, strain sec66, stronger effect = lower value): 0.0867 (active) | normalized growth (locus YBR229C, strain ROT2, stronger effect = lower value): 0.132 (active) | normalized growth (locus YBR231C, strain swc5, stronger effect = lower value): 0.147 (active) | normalized growth (locus YBR279W, strain paf1, stronger effect = lower value): 0.431 (active) | normalized growth (locus YCL011C, strain gbp2, stronger effect = lower value): 0.0674 (active) | normalized growth (locus YCL016C, strain dcc1, stronger effect = lower value): 0.155 (active) | normalized growth (locus YCL029C, strain bik1, stronger effect = lower value): 0.0831 (active) | normalized growth (locus YCL061C, strain MRC1, stronger effect = lower value): 0.0777 (active) | normalized growth (locus YCL069W, strain vba3, stronger effect = lower value): 0.067 (active) | normalized growth (locus YCR088W, strain abp1, stronger effect = lower value): 0.0699 (active) | normalized growth (locus YDL005C, strain med2, stronger effect = lower value): 0.0923 (active) | normalized growth (locus YDL035C, strain GPR1, stronger effect = lower value): 0.086 (active) | normalized growth (locus YDL040C, strain nat1, stronger effect = lower value): 0.495 (active) | normalized growth (locus YDL074C, strain BRE1, stronger effect = lower value): 0.188 (active) | normalized growth (locus YDL101C, strain DUN1, stronger effect = lower value): 0.0946 (active) | normalized growth (locus YDL134C, strain PPH21, stronger effect = lower value): 0.0628 (active) | normalized growth (locus YDL185W, strain tfp1, stronger effect = lower value): 0.673 (active) | normalized growth (locus YDL192W, strain arf1, stronger effect = lower value): 0.123 (active) | normalized growth (locus YDR001C, strain nth1, stronger effect = lower value): 0.0751 (active) | normalized growth (locus YDR069C, strain doa4, stronger effect = lower value): 0.255 (active) | normalized growth (locus YDR101C, strain arx1, stronger effect = lower value): 0.132 (active) | normalized growth (locus YDR137W, strain rgp1, stronger effect = lower value): 0.644 (active) | normalized growth (locus YDR159W, strain sac3, stronger effect = lower value): 0.155 (active) | normalized growth (locus YDR162C, strain NBP2, stronger effect = lower value): 0.0581 (active) | normalized growth (locus YDR195W, strain ref2): 0.153 (active) | normalized growth (locus YDR297W, strain sur2, stronger effect = lower value): 0.0933 (active) | normalized growth (locus YDR318W, strain mcm21, stronger effect = lower value): 0.0863 (active) | normalized growth (locus YDR334W, strain swr1, stronger effect = lower value): 0.075 (active) | normalized growth (locus YDR335W, strain msn5, stronger effect = lower value): 0.0693 (active) | normalized growth (locus YDR388W, stronger effect = lower value): 0.0688 (active) | normalized growth (locus YDR392W, strain spt3, stronger effect = lower value): 0.0901 (active) | normalized growth (locus YDR502C, strain sam2, stronger effect = lower value): 0.0995 (active) | normalized growth (locus YEL003W, strain gim4, stronger effect = lower value): 0.0687 (active) | normalized growth (locus YEL037C, strain rad23, stronger effect = lower value): 0.0666 (active) | normalized growth (locus YEL061C, strain CIN8 (second series), stronger effect = lower value): 0.0639 (active) | normalized growth (locus YER015W, strain faa2, stronger effect = lower value): 0.0893 (active) | normalized growth (locus YER016W, strain bim1, stronger effect = lower value): 0.306 (active) | normalized growth (locus YER110C, stronger effect = lower value): 0.116 (active) | normalized growth (locus YER111C, strain swi4, stronger effect = lower value): 0.0797 (active) | normalized growth (locus YER155C, strain BEM2 (second series), stronger effect = lower value): 0.106 (active) | normalized growth (locus YER155C, strain BEM2, stronger effect = lower value): 0.0845 (active) | normalized growth (locus YER167W, strain BCK2, stronger effect = lower value): 0.0646 (active) | normalized growth (locus YFR010W, strain ubp6, stronger effect = lower value): 0.0951 (active) | normalized growth (locus YGL078C, strain dbp3, stronger effect = lower value): 0.898 (active) | normalized growth (locus YGL086W, strain mad1, stronger effect = lower value): 0.0765 (active) | normalized growth (locus YGL167C, strain pmr1, stronger effect = lower value): 0.956 (inactive) | normalized growth (locus YGL173C, strain kem1, stronger effect = lower value): 0.474 (active) | normalized growth (locus YGL227W, strain vid30, stronger effect = lower value): 0.0779 (active) | normalized growth (locus YGL240W, strain doc1, stronger effect = lower value): 0.262 (active) | normalized growth (locus YGL248W, strain PDE1, stronger effect = lower value): 0.0583 (active) | normalized growth (locus YGL253W, strain hxk2, stronger effect = lower value): 0.0617 (active) | normalized growth (locus YGR135W, strain pre9, stronger effect = lower value): 0.0806 (active) | normalized growth (locus YGR252W, strain gcn5, stronger effect = lower value): 0.254 (active) | normalized growth (locus YHR013C, strain ard1, stronger effect = lower value): 0.131 (active) | normalized growth (locus YHR027C, strain rpn1, stronger effect = lower value): 0.157 (active) | normalized growth (locus YHR030C, strain SLT2, stronger effect = lower value): 0.0512 (active) and 1.05 (inactive) | normalized growth (locus YHR079C, strain IRE1 (second series), stronger effect = lower value): 0.107 (active) | normalized growth (locus YHR079C, strain IRE1, stronger effect = lower value): 1.03 (inactive) | normalized growth (locus YHR094C, strain hxt1, stronger effect = lower value): 0.0989 (active) | normalized growth (locus YHR129C, strain ARP1, stronger effect = lower value): 0.0688 (active) | normalized growth (locus YHR142W, strain chs7, stronger effect = lower value): 0.0769 (active) | normalized growth (locus YHR200W, strain rpn10, stronger effect = lower value): 0.103 (active) | normalized growth (locus YIL066C, strain RNR3, stronger effect = lower value): 0.0582 (active) | normalized growth (locus YIL073C, strain SPO22, stronger effect = lower value): 0.144 (active) | normalized growth (locus YIL125W, strain kgd1, stronger effect = lower value): 0.886 (active) | normalized growth (locus YIR030C, strain dcg1, stronger effect = lower value): 0.0978 (active) | normalized growth (locus YJL092W, strain hpr5, stronger effect = lower value): 0.0727 (active) | normalized growth (locus YJL095W, strain BCK1 (second series), stronger effect = lower value): 0.0644 (active) | normalized growth (locus YJL095W, strain BCK1, stronger effect = lower value): 0.0614 (active) and 1.03 (inactive) | normalized growth (locus YJL115W, strain asf1, stronger effect = lower value): 0.0841 (active) | normalized growth (locus YJL129C, strain trk1, stronger effect = lower value): 0.0945 (active) | normalized growth (locus YJL134W, strain LCB3, stronger effect = lower value): 0.0822 (active) | normalized growth (locus YJL154C, strain vps35, stronger effect = lower value): 0.0818 (active) | normalized growth (locus YJL164C, strain tpk1, stronger effect = lower value): 0.0731 (active) | normalized growth (locus YJL166W, strain qcr8, stronger effect = lower value): 0.0704 (active) | normalized growth (locus YJL168C, strain set2, stronger effect = lower value): 0.121 (active)
